Source: PubChem BioAssay
In the library only some 7.6% were active in any assay of this set; here they are far more common.
KCNH2 3.1 inh: KCNH2 3.1 (human) potassium channel inhibition. U2OS KCNH2 3.1, thallium flux FluxOr; hits give low values. activity change, % (tested at about 1.8 µM). 0.95% of 340,000 active;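 active = maximum activity change below -70%; inconclusive = maximum activity change from -70% to -50%; inactive = maximum activity change above -50%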;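 note: thallium influx rate constant from kinetic fluorescence after stimulation buffer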
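FluxOr-based Tl+ influx in U2OS cells transduced with KCNH2 3.1 virus; rate constants normalized to DMSO controls.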
MCF10A rereplic: induces DNA re-replication in MCF 10a normal breast cells | Potency, µM (titrated, usually from 46.1 µM), usual class: activators | 2.9% of 350,000 active | MCF 10A DNA re-replication, Hoechst nuclear intensity, 48 h | AID 624296; note: nearly all actives have a fitted effect of over 50% in size
KB-3-1 cytotox: kills parental KB-3-1 adenocarcinoma cells; KB-3-1 viability, CellTiter-Glo ATP luminescence, 72 h; Potency, µM (titrated, usually from 46.1 µM), actives largely listed as cytotoxic; 1.4% of 400,000 active; AID 1347075; note: nearly all actives have a fitted effect of over 60% in size
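Here the drug-naive KB-3-1 line serves as comparator for MDR sub-line selectivity; cells received compound titrations, 72 h at 37 °C, then CellTiter-Glo readout.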
KB-V1 MDR tox: kills drug-selected multidrug resistant KB-V1 cells | KB-V1 MDR cells viability, CellTiter-Glo, 72 h | Potency, µM (doses to about 46.1 µM), usual class: cytotoxic | 3.4% of 400,000 active | AID 1347076; note: nearly all actives have a fitted effect of over 60% in size
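KB-V1, DMEM (no phenol red) + 10% FBS; cpd pin-transferred, titration series; 72 h, 37 degrees C; CellTiter-Glo, luminescence. Data normalized, curve-fit.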
KCNH2 WT inh: KCNH2 (human, wildtype) channel inhibition. Q12809. U2OS, BacMam KCNH2, thallium flux FluxOr; hits give low values. activity change, % at 1.84 µM. 0.37% of 340,000 active. AID 720551;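 active = maximum activity change below -70%; inconclusive = maximum activity change between -70% and -50%; inactive = maximum activity change above -50%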
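U2OS cells were transduced with wild-type KCNH2 virus (2.03 x 10^8 / mL) for 4 h at room temperature, then cultured overnight at 37 C. Thallium flux was read with FluxOr dye. Rate constants were normalized to DMSO controls.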
SW480 rereplic: induces DNA re-replication in SW480 colon adenocarcinoma cells; SW480 DNA re-replication, Hoechst DNA content imaging, 48 h; Potency, µM (titrated, usually from 46.1 µM), actives largely listed as activators; 1.8% of 340,000 active; AID 624297; note: nearly all actives have a fitted effect of over 55% in size
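SW480 cells exposed to compounds for 48 hr at 37 C, 5% CO2, then Hoechst-stained 40 min. Nuclear DNA content imaged by fluorescence scanning (405 nm excitation, 500-530 nm emission); re-replication scored as increased high-intensity nuclei.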
Each line names hits and unclear results; the compound was inactive in the other large screens; ! = not active in a repeat. Unless noted, calls come from the whole dose curve; as a rule, active = well fitted curve in the direction sought with a large enough effect; inconclusive = small, poorly fitted or top-dose-only effect, or another doubt; inactive = no such curve, though single readings can be large; an effect the other way counts as inactive or inconclusive.

Cc1ccc(C(=O)Nc2ccc(N3CCN(C(=O)c4cccs4)CC3)cc2)c(Cl)c1	MCF10A rereplic inconclusive, KB-3-1 cytotox inconclusive, KB-V1 MDR tox inconclusive
NC(=O)c1ccc(-n2nnnc2Oc2ccccc2)cc1	MCF10A rereplic inconclusive
Cn1c(=O)c2c(nc(-c3ccccc3)n2C)n(Cc2ccccc2)c1=O	KB-V1 MDR tox 14.6µM
COc1ccc(-c2noc(CCCC(=O)NC3CCCCC3)n2)cc1OC	KB-V1 MDR tox inconclusive
CN1CCc2nc(NC(=O)COc3ccc4ccccc4c3)sc2C1	MCF10A rereplic 13µM, KB-3-1 cytotox inconclusive, KB-V1 MDR tox inconclusive, SW480 rereplic inconclusive
COc1ccc(OCCn2c(NC(=O)c3ccco3)nc3ccccc32)cc1	MCF10A rereplic 12µM, SW480 rereplic 4.1µM
CC(C)SC1=NC(C)(C)C=C(/C=C/c2c(Cl)cccc2Cl)N1	MCF10A rereplic 18µM, KB-3-1 cytotox 15µM, SW480 rereplic inconclusive
C[C@@H](CSc1ccccc1)CN1CC[C@H](C(C)(C)C)CCC1=O	MCF10A rereplic inconclusive, KB-3-1 cytotox inconclusive, KB-V1 MDR tox 18µM!
O=C(CSc1nc2ncc(Cl)cc2[nH]1)Nc1ccccc1-c1ccccc1	MCF10A rereplic inconclusive, SW480 rereplic inconclusive
COc1cc(N/N=C(\C)c2ccc(N)cc2)nc(-c2ccccc2)n1	MCF10A rereplic 18µM
CC(=O)OC1CC(c2cc(C(C)(C)C)c(O)c(C(C)(C)C)c2)=NO1 (stereo unspecified)	MCF10A rereplic inconclusive, KB-V1 MDR tox inconclusive, SW480 rereplic 15µM
CNc1nc2c(-c3ccc(Cl)cc3)nnn2c2ccccc12	MCF10A rereplic inconclusive
Cc1ccccc1CNC(=O)C1CCCN(c2nnc(C)c3c(C)n(-c4ccccc4)nc23)C1 (stereo unspecified)	KCNH2 3.1 inh -71, MCF10A rereplic inconclusive, SW480 rereplic inconclusive
CCN(CC)C(=O)c1sc(N2C(=O)Nc3ccccc3N2O)c(C(=O)OC)c1C	none
CCC1(C)Cc2c(sc3nnn(CC(=O)Nc4ccccc4C)c(=O)c23)CO1 (stereo unspecified)	KB-V1 MDR tox 15µM
CCOn1c(=O)c(-c2ccc(C)cc2)[n+]([O-])c2ccccc21	KCNH2 3.1 inh -84
CC1(C)CC(=O)C2=C(C1)N(c1ccccc1)C(N)=C(C#N)C2c1ccccc1 (stereo unspecified)	none
CC12CCC(C(=O)Nc3nc4ccccc4s3)(OC1=O)C2(C)C (stereo unspecified)	none
COc1ccc(Br)cc1/C=N/NC(=O)c1ccc(COc2ccc3c(c2)CCC3)o1	MCF10A rereplic 11.6µM
Cc1ccc(-c2cnc3ccccc3n2)cc1C	MCF10A rereplic 18.4µM
CCOc1cccc2cc(-c3nnc(NCc4ccco4)s3)c(=O)oc12	MCF10A rereplic 21µM, SW480 rereplic inconclusive
CCOc1cc(C(=O)NC(C)C2CC3CCC2C3)cc(OCC)c1OCC (stereo unspecified)	MCF10A rereplic 13µM
O=C(Cc1c(F)c(F)c(F)c(F)c1F)Nc1nc(-c2ccccc2)cs1	MCF10A rereplic 18µM, KB-3-1 cytotox inconclusive, KB-V1 MDR tox inconclusive
COc1ccc(CCNC(=O)CSc2nnc(-c3cccc(C)c3)o2)cc1OC	KB-V1 MDR tox inconclusive
CC(=C/c1ccccc1)/C=N/NC(=O)c1nnn(-c2nonc2N)c1CN1CCC(C)CC1	KB-V1 MDR tox inconclusive, SW480 rereplic inconclusive
O=C1C2C3c4ccccc4C(c4ccccc43)[C@@H]2C(=O)N1c1nc(-c2ccccc2)cs1 (stereo partly specified)	KB-V1 MDR tox 21µM
COc1ccc(C2c3c(oc4ccccc4c3=O)C(=O)N2CC2CCCO2)cc1 (stereo unspecified)	KB-V1 MDR tox inconclusive, SW480 rereplic inconclusive
